Results reported in paper PMC4552634, “A New Set of Chemical Starting Points with Plasmodium falciparum Transmission-Blocking Potential for Antimalarial Drug Discovery” (PLoS ONE, 2015).
Like-named read-outs stand apart in the source and are kept apart here. Out of some 13,000 compounds screened, about 3,200 (25%) showed an effect of 50% or more. This is one part of the list.

Test system: P. falciparum stage V gametocytes
Set-up: BacTiter-Glo ATP luminescence viability of purified stage V gametocytes in 384-well plates, per cent inhibition versus DMSO
Conditions: 48 h, 5 µM, inhibitor

## Cc1cc(N(C)C)nc(Nc2ccc(NC(=O)CCc3ccccc3)cc2)n1 [TCMDC-124721]
  % Inhibition: 2.562%

## Cc1cc(NCCCCCCNc2cc(C)nc3c(C)cccc23)c2cccc(C)c2n1 [TCMDC-125702]
  % Inhibition: 114%

## CCC(CO)NCC(O)Cn1c2ccc(Br)cc2c2cc(Br)ccc21 (centres unmarked) [TCMDC-125710]
  % Inhibition: 27.72%

## c1ccc2sc(-c3csc(Nc4ccncc4)n3)nc2c1 [TCMDC-135159]
  % Inhibition: -15.83%

## O=C(C=Cc1ccc(-c2ccccc2)cc1)NC1CCC(CN2CCC(c3c[nH]c4ccccc34)CC2)CC1 (centres unmarked) [TCMDC-139935]
% Inhibition
  % Inhibition: 108%

## CC1(C)N=C(N)N=C(N)N1OCCc1ccc(N)cc1 [TCMDC-131632]
  % Inhibition: 14.77%

## CCC1(c2ccccc2)N=C(N)N(CCCc2ccccc2)C1=O (stereo not drawn) [TCMDC-136547]
  % Inhibition: 23.07%

## O=C(Cc1ccsc1)NCC(c1ccccc1Cl)c1c[nH]c2ccccc12 (stereo not drawn) [TCMDC-125251]
  % Inhibition: 11.67%

## CCOc1cc(C(=O)NC2CCN(Cc3ccccc3)CC2)ccc1-c1nc2ccc(Cl)cc2[nH]1 [TCMDC-140912]
  % Inhibition: -17.04%

## CNS(=O)(=O)CCNCc1ccc(-c2ccc3ncnc(Nc4ccc(OCc5ccccc5)cc4)c3c2)o1 [TCMDC-138102]
  % Inhibition: -59.33%

## COc1ccc(NC(=O)[C@H](Cc2ccccc2)Nc2cc(C)nc(Nc3ccccc3)n2)cc1 [TCMDC-134733]
  % Inhibition: -3.042%

## Cc1cc(C(=O)CSc2nc3ccccc3n2-c2ccccc2)c(C)n1C1CCS(=O)(=O)C1 (stereo not drawn) [TCMDC-124855]
  % Inhibition: -17.36%

## COc1ccc2nccc([C@@H](O)CN3CCC(NC[C@H](Cc4ccccc4)NC(=O)OC(C)(C)C)CC3)c2c1 [TCMDC-140729]
  % Inhibition: 28.25%

## N=C(N)c1cc(Br)cc(NC(=O)Nc2cc(Br)cc(C(=N)N)c2)c1 [TCMDC-124180]
  % Inhibition: -21.96%

## COc1ccccc1COc1c(C)nc(N)nc1N [TCMDC-131356]
  % Inhibition: -14.22%

## O=C(/C=C/c1ccc(Cl)c(Cl)c1)NCCCCCN1CCC(c2c[nH]c3cc(O)ccc23)CC1 [TCMDC-139282]
  % Inhibition: 10.47%

## O=S(=O)(NCCN1CCCC1)c1ccc(-c2ccc(CN3Cc4ccccc4C3)cc2)s1 [TCMDC-132286]
  % Inhibition: 9.199%

## Cc1cccc2[nH]c(-c3cccc(-c4ccc(NC(=O)Nc5cccc(C#N)c5)cc4)c3)nc12 [TCMDC-133192]
  % Inhibition: 2.358%

## COc1ccc(CCC(C)(C)NCC(O)c2cccc(C(F)(F)F)c2)cc1 (stereo not drawn) [TCMDC-131504]
  % Inhibition: -35.85%

## Cc1cc(N[C@@H](Cc2ccccc2)C(=O)NCc2cccs2)nc(NCCc2ccccc2)n1 [TCMDC-134775]
  % Inhibition: 70.11%

## Cn1cncc1C(=O)Nc1cccc(-c2ccc(-c3nc4ccccc4[nH]3)s2)c1 [TCMDC-137055]
  % Inhibition: 40.39%

## Cc1cc(OCC(=O)Nc2ccc(-c3nc4ccccc4[nH]3)cc2)cc(C)c1Cl [TCMDC-125674]
  % Inhibition: -10.97%

## COc1ccc(OCc2ccccn2)c(C2CCN(CCCCNC(=O)c3ccc(NC(=O)c4ccc(Cl)cc4)cc3)CC2)c1 [TCMDC-138311]
  % Inhibition: -15.54%

## c1ccc2c(NCCCCCCCCCNc3ccnc4ccccc34)ccnc2c1 [TCMDC-137750]
  % Inhibition: 102.2%

## CCCN(CCCN(CCCN(CCC)C(C)C)c1cc(C)nc(Nc2ccc(Cl)cc2)n1)C(C)C [TCMDC-138003]
  % Inhibition: 44.69%

## COc1ccc2nccc(N3C[C@H]4C[C@@H]3CN4CCNCc3ccc4c(n3)NC(=O)CS4)c2n1 [TCMDC-134685]
  % Inhibition: 4.783%

## Cc1nc(-c2ccc(-c3ccc(C(=O)Nc4ccc(I)c(OCCN5CCCC5)c4)cc3)c(C)c2)no1 [TCMDC-139109]
  % Inhibition: 57.83%

## CC(C)(C)c1ccc2oc(=O)n(C3CCN(C(=O)c4ccc([N+](=O)[O-])o4)CC3)c2c1 [TCMDC-124798]
  % Inhibition: 106.6%

## CCOc1c(CNCCCCCCNCc2ccc3ccccc3c2OCC)ccc2ccccc12 [TCMDC-137942]
  % Inhibition: 73.68%

## O=C(C=Cc1ccc(-c2ccccc2)cc1)NC1CCC(CN2CCC(c3c[nH]c4ccccc34)CC2)CC1 (centres unmarked) [TCMDC-139951]
% Inhibition
  % Inhibition: 123.9%

## N=c1n(CCN2CCCCC2)c2ccccc2n1CC(O)c1cccc(Br)c1 (centres unmarked) [TCMDC-125140]
  % Inhibition: 60.98%

## COc1c(C2=CCN(CCCCNC(=O)c3ccc(-c4ccc(C#N)cc4)cc3)CC2)c(C)cc2c1C(C)(C)CCC2(C)C [TCMDC-135480]
  % Inhibition: 3.716%

## CN(C)S(=O)(=O)c1ccc(C(=O)N(c2nc(-c3ccccc3)cs2)C2CCCCC2)cc1 [TCMDC-123561]
  % Inhibition: -34.43%

## O=C(/C=C/c1ccc(Cl)c(Cl)c1)NCCCCCN1CCN(C(=O)Nc2ccc(C(F)(F)F)cc2)CC1 [TCMDC-135734]
  % Inhibition: -55.55%

## CC(Cc1ccc(OCCCCOc2ccccc2)cc1)NCCc1ccc(Oc2ccccc2)cc1 (centres unmarked) [TCMDC-140021]
  % Inhibition: 88.65%

## O=C(/C=C/c1ccc(Cl)c(Cl)c1)NCCCCCN1CCC(NC(=O)Nc2ccc(Oc3ccccc3)cc2)C1 (centres unmarked) [TCMDC-139528]
  % Inhibition: -43.31%

## Cc1cnc(C(=O)Nc2cccc(-c3cccc(-c4nc5c(C)cccc5[nH]4)c3)c2)cn1 [TCMDC-137030]
  % Inhibition: -21.98%

## O=C(O)C(F)(F)F.c1cc(-c2ccc(CNCCCn3ccnc3)cc2)cc(-c2nc3ccccc3[nH]2)c1 [TCMDC-132541]
  % Inhibition: 99.24%

## CCCCCCCc1cc(O)c2c3c(c(=O)oc2c1)CN(C)CC3 [TCMDC-124145]
  % Inhibition: 8.32%

## CC(c1cccc(S(=O)(=O)NCc2ccc(Cl)cc2Cl)c1)N1CCC(N2CCCCC2)CC1 (centres unmarked) [TCMDC-133564]
  % Inhibition: -22.09%

## CCn1c(-c2nc(-c3ccc4c(c3)OCO4)cnc2N)nc2cnccc21 [TCMDC-135178]
  % Inhibition: 6.285%

## O=C(/C=C/c1ccc(Cl)c(Cl)c1)N1CCC(CN2CCC(c3c[nH]c4cc(C(F)(F)F)ccc34)CC2)CC1 [TCMDC-139860]
  % Inhibition: 22.64%

## N=c1ccn(CC(=NO)c2ccc(Cl)c(Cl)c2)cc1 [TCMDC-139033]
  % Inhibition: -35.74%

## OC1CCCN(Cc2ccc(-c3cccc(-c4nc5ccccc5[nH]4)c3)cc2)C1 (centres unmarked) [TCMDC-133836]
  % Inhibition: -1.76%
